# Measured values as given in ChEMBL document CHEMBL1961873, “Compounds: GSK PKIS; Assays: Nanosyn kinase panel” (2012).
# Tests used:
# [1] = target: Sphingosine kinase 1 (Homo sapiens) (UniProt Q9NYA1); conditions: at 1 µM;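 also: mean SPHK1 inhibition value reported from the GSK PKIS kinase panel screen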
# [2] = target: T1, Sphingosine kinase 2 (Homo sapiens) (UniProt Q9NRA0); conditions: at 0.1 µM
# T1 sequence (whole entry): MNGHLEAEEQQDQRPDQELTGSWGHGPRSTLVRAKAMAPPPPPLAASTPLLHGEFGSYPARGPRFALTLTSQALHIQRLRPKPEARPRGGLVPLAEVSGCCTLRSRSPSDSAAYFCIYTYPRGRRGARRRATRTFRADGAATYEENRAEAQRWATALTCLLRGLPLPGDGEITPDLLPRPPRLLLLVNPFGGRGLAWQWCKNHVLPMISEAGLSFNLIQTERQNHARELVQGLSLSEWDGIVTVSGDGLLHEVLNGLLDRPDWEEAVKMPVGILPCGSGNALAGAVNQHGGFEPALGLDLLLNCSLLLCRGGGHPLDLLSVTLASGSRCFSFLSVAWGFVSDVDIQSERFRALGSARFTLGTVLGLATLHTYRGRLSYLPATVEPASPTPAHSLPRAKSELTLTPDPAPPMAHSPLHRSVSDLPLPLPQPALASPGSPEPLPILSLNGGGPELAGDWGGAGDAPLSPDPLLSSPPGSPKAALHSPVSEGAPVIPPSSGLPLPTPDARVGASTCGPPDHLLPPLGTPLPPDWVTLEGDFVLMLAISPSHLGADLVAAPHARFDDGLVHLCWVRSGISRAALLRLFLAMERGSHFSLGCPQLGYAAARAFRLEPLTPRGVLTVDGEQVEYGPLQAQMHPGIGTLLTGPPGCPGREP
# [3] = target: T1, Sphingosine kinase 2 (Homo sapiens); conditions: at 1 µM
# [4] = target: Casein kinase II subunit alpha (Homo sapiens) (UniProt P68400); conditions: at 0.1 µM
# [5] = target: Casein kinase II subunit alpha (Homo sapiens) (UniProt P68400); conditions: at 1 µM
# [6] = target: T2, Inhibitor of nuclear factor kappa-B kinase subunit alpha (Homo sapiens) (UniProt O15111); conditions: at 0.1 µM
# T2 sequence (whole entry): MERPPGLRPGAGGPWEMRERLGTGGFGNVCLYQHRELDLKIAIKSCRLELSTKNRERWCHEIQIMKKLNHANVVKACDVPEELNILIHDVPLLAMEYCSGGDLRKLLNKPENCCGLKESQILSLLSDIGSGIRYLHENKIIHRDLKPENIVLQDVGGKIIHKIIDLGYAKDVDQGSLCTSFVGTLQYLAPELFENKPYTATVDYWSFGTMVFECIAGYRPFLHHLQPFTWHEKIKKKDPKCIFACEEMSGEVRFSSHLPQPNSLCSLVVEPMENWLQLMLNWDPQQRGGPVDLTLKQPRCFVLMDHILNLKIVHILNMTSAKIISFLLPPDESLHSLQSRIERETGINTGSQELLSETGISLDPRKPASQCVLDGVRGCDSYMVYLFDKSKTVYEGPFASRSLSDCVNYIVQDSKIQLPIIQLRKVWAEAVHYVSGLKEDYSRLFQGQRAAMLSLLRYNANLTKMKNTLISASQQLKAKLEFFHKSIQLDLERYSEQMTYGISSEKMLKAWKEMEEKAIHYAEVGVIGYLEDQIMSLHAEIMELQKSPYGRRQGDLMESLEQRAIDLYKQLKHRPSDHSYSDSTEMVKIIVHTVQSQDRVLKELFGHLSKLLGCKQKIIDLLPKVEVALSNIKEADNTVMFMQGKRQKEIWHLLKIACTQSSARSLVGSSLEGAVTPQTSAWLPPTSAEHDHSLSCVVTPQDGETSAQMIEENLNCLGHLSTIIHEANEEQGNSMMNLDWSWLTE
# [7] = target: T2, Inhibitor of nuclear factor kappa-B kinase subunit alpha (Homo sapiens); conditions: at 1 µM
# [8] = target: T3, Inhibitor of nuclear factor kappa-B kinase subunit beta (Homo sapiens) (UniProt O14920); conditions: at 0.1 µM
# T3 sequence (whole entry): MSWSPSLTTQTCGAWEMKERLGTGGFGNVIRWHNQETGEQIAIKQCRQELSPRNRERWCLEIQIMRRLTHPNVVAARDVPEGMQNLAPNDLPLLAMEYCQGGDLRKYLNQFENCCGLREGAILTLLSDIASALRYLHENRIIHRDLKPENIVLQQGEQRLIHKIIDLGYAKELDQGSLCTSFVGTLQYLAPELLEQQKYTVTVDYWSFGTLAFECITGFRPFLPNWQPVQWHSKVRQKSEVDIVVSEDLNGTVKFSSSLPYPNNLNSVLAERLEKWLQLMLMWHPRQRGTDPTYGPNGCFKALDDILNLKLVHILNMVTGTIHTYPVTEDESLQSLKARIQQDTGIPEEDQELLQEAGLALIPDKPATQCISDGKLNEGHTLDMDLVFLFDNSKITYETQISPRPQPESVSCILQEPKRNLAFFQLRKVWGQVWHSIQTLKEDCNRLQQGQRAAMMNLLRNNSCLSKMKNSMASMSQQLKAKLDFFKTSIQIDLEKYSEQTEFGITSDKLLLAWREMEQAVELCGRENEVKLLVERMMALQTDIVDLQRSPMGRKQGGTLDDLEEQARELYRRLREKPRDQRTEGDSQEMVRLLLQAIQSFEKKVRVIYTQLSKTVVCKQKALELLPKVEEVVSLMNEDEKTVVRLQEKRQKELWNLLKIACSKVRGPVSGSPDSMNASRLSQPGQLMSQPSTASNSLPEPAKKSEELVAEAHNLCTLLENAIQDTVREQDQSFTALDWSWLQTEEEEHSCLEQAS
# [9] = target: T3, Inhibitor of nuclear factor kappa-B kinase subunit beta (Homo sapiens); conditions: at 1 µM
# [10] = target: T4, Inhibitor of nuclear factor kappa-B kinase subunit epsilon (Homo sapiens) (UniProt Q14164); conditions: at 0.1 µM
# T4 sequence (whole entry): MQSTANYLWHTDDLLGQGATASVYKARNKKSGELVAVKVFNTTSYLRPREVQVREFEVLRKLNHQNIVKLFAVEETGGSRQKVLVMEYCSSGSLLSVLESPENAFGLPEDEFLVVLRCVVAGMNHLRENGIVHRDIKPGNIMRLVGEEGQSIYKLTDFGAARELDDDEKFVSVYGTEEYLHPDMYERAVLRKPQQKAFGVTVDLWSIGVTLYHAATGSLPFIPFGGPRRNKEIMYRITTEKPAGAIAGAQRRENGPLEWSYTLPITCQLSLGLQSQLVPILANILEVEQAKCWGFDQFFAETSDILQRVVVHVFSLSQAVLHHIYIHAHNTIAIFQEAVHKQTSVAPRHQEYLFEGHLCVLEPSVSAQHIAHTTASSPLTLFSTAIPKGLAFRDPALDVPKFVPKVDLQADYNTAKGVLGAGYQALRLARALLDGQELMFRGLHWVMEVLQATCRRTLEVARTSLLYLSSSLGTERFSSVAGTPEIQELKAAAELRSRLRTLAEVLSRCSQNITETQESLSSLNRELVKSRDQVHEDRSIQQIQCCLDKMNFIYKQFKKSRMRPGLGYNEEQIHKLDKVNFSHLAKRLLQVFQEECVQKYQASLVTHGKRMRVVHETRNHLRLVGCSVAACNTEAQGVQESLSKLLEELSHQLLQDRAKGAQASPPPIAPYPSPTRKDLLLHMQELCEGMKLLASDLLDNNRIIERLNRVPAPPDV
# [11] = target: T4, Inhibitor of nuclear factor kappa-B kinase subunit epsilon (Homo sapiens); conditions: at 1 µM
# [12] = target: T5, Serine/threonine-protein kinase Nek1 (Homo sapiens) (UniProt Q96PY6); conditions: at 0.1 µM
# T5 sequence (whole entry): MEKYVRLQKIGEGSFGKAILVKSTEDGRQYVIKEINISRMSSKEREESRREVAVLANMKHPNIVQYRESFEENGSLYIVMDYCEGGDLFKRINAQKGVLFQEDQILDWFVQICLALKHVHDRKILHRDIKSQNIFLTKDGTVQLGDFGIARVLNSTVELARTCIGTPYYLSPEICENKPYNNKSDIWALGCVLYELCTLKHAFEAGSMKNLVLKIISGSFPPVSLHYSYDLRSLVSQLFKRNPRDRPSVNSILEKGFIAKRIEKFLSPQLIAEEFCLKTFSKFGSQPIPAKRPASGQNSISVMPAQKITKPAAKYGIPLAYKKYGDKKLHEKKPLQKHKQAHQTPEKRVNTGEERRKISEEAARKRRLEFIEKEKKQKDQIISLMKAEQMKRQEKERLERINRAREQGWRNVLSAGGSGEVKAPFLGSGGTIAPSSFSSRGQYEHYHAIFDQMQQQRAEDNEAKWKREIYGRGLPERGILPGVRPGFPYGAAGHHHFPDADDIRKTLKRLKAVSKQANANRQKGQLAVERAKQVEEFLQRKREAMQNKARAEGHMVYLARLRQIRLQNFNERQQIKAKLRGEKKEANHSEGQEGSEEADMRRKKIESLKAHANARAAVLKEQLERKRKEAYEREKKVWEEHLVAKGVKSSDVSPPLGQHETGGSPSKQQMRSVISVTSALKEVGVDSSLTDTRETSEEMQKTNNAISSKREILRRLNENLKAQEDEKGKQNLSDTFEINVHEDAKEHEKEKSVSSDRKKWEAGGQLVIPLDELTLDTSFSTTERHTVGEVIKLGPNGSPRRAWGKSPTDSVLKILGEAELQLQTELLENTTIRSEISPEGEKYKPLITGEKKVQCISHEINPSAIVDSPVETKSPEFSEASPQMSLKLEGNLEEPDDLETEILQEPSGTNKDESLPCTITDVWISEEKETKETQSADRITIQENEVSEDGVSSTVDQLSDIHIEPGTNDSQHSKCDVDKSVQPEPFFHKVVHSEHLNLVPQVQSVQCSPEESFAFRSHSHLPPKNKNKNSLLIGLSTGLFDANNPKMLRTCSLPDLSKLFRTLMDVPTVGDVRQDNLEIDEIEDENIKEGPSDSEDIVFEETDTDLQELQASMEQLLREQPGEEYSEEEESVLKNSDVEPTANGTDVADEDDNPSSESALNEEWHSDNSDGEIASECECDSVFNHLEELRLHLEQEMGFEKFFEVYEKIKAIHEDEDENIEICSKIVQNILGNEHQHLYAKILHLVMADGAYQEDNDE
# [13] = target: T5, Serine/threonine-protein kinase Nek1 (Homo sapiens); conditions: at 1 µM
# [14] = target: T6, Serine/threonine-protein kinase Nek2 (Homo sapiens) (UniProt P51955); conditions: at 0.1 µM
# T6 sequence (whole entry): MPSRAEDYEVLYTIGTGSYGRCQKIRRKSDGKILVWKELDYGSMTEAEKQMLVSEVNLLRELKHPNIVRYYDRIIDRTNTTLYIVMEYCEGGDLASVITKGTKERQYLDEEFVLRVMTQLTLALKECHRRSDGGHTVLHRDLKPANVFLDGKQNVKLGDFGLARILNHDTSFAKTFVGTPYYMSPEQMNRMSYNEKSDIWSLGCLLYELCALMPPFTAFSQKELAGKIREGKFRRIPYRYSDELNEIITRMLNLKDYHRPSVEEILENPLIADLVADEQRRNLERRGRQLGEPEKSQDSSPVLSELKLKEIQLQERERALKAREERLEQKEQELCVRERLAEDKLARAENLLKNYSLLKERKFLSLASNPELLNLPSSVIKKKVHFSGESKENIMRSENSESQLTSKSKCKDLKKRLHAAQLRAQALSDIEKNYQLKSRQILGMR
# [15] = target: T6, Serine/threonine-protein kinase Nek2 (Homo sapiens); conditions: at 1 µM
# [16] = target: Serine/threonine-protein kinase Nek6 (Homo sapiens) (UniProt Q9HC98); conditions: at 0.1 µM
# [17] = target: Serine/threonine-protein kinase Nek6 (Homo sapiens) (UniProt Q9HC98); conditions: at 1 µM
# [18] = target: Serine/threonine-protein kinase Nek7 (Homo sapiens) (UniProt Q8TDX7); conditions: at 0.1 µM
# [19] = target: Serine/threonine-protein kinase Nek7 (Homo sapiens) (UniProt Q8TDX7); conditions: at 1 µM
# [20] = target: T7, Serine/threonine-protein kinase Nek9 (Homo sapiens) (UniProt Q8TD19); conditions: at 0.1 µM;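 also: reported value is the mean percent inhibition of NEK9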
# T7 sequence (whole entry): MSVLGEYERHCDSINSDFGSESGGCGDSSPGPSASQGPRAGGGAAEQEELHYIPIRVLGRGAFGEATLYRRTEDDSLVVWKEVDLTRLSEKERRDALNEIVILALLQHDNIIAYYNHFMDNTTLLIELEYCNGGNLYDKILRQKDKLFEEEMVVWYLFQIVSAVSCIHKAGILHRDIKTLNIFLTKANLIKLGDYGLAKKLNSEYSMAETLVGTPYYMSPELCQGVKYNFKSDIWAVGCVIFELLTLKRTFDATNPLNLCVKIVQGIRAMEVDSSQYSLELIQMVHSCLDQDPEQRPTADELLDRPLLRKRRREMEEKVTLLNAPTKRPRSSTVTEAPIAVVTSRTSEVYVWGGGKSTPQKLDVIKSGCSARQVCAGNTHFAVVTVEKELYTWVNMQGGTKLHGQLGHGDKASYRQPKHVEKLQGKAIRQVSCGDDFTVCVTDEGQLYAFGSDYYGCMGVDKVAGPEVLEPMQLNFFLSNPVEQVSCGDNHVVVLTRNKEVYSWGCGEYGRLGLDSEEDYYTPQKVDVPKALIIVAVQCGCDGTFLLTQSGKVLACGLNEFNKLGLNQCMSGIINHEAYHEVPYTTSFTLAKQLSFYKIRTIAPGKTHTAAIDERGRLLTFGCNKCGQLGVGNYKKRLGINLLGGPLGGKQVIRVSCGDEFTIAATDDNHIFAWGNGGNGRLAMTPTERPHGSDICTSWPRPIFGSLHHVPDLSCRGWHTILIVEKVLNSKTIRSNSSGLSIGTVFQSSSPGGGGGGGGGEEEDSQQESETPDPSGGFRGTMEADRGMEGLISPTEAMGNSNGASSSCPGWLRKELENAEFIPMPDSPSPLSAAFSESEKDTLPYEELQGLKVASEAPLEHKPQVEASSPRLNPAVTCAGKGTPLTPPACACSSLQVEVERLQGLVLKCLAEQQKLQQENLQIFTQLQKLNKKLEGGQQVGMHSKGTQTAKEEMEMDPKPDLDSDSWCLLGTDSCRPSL
# Chain of Serine/threonine-protein kinase Nek7 (Homo sapiens) (Q8TDX7 whole entry, looked up): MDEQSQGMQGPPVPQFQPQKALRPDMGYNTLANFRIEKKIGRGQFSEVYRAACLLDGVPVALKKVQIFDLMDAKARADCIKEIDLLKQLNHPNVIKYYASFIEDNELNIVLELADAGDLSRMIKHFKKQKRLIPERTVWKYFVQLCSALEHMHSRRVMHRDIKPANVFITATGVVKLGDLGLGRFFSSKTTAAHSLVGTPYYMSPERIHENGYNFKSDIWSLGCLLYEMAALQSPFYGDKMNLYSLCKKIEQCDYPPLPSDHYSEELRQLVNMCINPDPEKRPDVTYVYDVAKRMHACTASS
# Chain of Serine/threonine-protein kinase Nek6 (Homo sapiens) (Q9HC98 whole entry): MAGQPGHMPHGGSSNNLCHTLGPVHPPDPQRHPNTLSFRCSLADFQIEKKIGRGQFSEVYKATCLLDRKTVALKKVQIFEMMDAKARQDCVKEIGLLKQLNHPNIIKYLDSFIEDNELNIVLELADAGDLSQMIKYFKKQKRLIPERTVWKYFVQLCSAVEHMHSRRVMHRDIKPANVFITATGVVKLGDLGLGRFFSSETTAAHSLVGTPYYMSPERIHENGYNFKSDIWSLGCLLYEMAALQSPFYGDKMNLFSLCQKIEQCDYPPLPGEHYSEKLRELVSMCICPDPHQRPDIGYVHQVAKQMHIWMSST
# Chain of Casein kinase II subunit alpha (Homo sapiens) (P68400 whole entry, looked up): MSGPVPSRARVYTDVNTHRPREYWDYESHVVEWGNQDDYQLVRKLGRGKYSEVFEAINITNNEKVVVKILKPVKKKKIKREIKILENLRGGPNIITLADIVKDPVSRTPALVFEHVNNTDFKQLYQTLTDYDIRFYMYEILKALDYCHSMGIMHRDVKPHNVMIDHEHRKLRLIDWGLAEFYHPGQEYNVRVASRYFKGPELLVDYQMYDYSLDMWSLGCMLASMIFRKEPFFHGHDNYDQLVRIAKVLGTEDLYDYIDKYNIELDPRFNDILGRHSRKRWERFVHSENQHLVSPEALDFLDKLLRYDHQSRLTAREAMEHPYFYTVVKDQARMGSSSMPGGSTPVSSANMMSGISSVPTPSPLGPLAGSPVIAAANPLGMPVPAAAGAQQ
# Chain of Sphingosine kinase 1 (Homo sapiens) (Q9NYA1 whole entry): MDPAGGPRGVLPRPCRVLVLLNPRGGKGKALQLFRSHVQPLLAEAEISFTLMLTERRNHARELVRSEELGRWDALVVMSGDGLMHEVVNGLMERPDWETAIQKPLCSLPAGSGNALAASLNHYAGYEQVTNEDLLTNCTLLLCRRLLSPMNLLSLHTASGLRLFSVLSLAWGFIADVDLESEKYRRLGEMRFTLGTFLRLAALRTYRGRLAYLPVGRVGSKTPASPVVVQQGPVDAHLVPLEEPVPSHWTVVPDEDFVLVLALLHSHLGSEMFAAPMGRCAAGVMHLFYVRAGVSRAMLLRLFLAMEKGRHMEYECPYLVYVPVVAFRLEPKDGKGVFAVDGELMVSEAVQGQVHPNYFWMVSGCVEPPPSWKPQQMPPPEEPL
compound,measurement,setting,value
COC(=O)Nc1nc2cc(Oc3ccc(NC(=O)Nc4cccc(Br)c4)cc3)ccc2[nH]1,inhibition,[1],-3.97%
same,inhibition,[2],0.52%
same,inhibition,[3],1.73%
same,inhibition,[4],2.56%
same,inhibition,[5],2.62%
same,inhibition,[6],7.56%
same,inhibition,[7],7.22%
same,inhibition,[8],5.61%
same,inhibition,[9],7.62%
same,inhibition,[10],4.82%
same,inhibition,[11],5.38%
same,inhibition,[12],2.6%
same,inhibition,[13],2.19%
same,inhibition,[14],3.46%
same,inhibition,[15],2.81%
same,inhibition,[16],3.89%
same,inhibition,[17],3.38%
same,inhibition,[18],3.11%
same,inhibition,[19],2.69%
same,inhibition,[20],7.82%
